Bioassay records as filed in PubChem BioAssay.
SENP6 block: SENP6 protease inhibition | inhibition, % at 10 µM | Recombinant SENP6 catalytic domain, aminoluciferin luminescence | AID 2599 | 330,000 compounds, 1.8% hits;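 active = inhibition above about 50% at the single tested dose, limit read from the data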;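 also: plate controls were DMSO wells with enzyme for no effect and DMSO wells lacking enzyme for full effect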
HSP90 refold inh: blocks HSP90-mediated luciferase refolding in reticulocyte lysate | Rabbit reticulocyte lysate, luciferase refolding luminescence, 3 h | inhibition, % at 5.6 µM | 290,000 compounds, 0.91% hits | AID 1789;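 active = inhibition above the screen-wide mean plus 3 SD, computed separately per campaign, cut at about 16% in these data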;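 also: 0% = DMSO wells and 100% = 60 µM geldanamycin wells; inhibitors lower the luminescence because luciferase stays unfolded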
LGR2 antag: Drosophila LGR2 receptor signaling inhibition; HEK293 LGR2, CRE-luciferase, bursicon-stimulated, 4 h; inhibition, % at 9.99 µM; 380,000 compounds, 0.35% hits; AID 720647;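 active = drop in luminescence signal, shown as inhibition above about 50% in the replicate tests, limit read from the data, passing the limit was not always enough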;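 also: agonist challenge used bursicon conditioned medium at about half maximal strength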
SENP7 block: inhibitors of human SENP7 protease; inhibition, % at 5 µM; recombinant SENP7, Z-RLRGG-aminoluciferin luminescence, 40 min; Q9BQF6; 330,000 compounds, 1.5% hits;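 active = inhibition above about 50% at the single test dose, limit read from the data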;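 also: plate controls were DMSO with enzyme for no effect and no enzyme buffer wells for full effect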
Target sequence (Q9BQF6 706-1050 limits assumed): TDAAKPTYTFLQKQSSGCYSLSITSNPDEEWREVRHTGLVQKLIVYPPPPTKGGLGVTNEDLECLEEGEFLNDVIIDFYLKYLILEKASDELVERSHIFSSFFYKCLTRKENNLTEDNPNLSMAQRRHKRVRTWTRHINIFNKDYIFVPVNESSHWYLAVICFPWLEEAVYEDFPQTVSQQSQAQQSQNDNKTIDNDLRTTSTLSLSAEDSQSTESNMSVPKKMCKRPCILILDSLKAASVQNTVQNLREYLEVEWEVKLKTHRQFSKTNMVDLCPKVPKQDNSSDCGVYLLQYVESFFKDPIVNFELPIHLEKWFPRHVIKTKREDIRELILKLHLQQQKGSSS
SENP8 block-1: SENP8 (human) protease inhibition; Q96LD8; recombinant SENP8, Nedd8 substrate fluorescence; inhibition, % at 20 µM; 360,000 compounds, 0.64% hits; AID 602440; in the data active = inhibition mostly above about 40%, no sharp cut-off; inactive = mostly below about 27%
SENP8 block-2: blocks the human protease SENP8. purified SENP8, Z-RLRGG-aminoluciferin cleavage, luminescence. AID 2540. 330,000 compounds, 1.2% hits. Q96LD8. inhibition, % at 10 µM; in the data active = inhibition above about 50%
SENP8 conf: human SENP8 inhibition, confirmed; Recombinant SENP8, Z-RLRGG-aminoluciferin luminescence, 60 min; shares compounds with SENP7 block; 6,200 compounds, 40% hits; inhibition, % at 12.5 µM;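 active = mean inhibition across replicates above about 50%, limit read from the data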
SENP6 conf: confirmation of human SENP6 protease inhibitors; recombinant SENP6, Z-RLRGG-aminoluciferin luminescence; shares compounds with SENP7 block; inhibition, % at 12.5 µM; 6,200 compounds, 58% hits
SENP7 conf: confirmation of human SENP7 protease inhibitors; shares compounds with SENP7 block; recombinant SENP7, Z-RLRGG-aminoluciferin luminescence, 40 min; inhibition, % at 12.5 µM; 6,200 compounds, 69% hits; AID 488917
Casp3 select: inhibits human caspase-3 in SENP selectivity test; shares compounds with SENP7 block; 6,200 compounds, 60% hits; AID 488918; purified caspase-3, Z-DEVD-aminoluciferin luminescence, 60 min; inhibition, % at 12.5 µM;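 active = mean inhibition above about 50%, limit read from the data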;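 also: plate controls were enzyme with DMSO for no effect and wells without caspase-3 for full effect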
Target sequence (P42574 28-227 limits assumed): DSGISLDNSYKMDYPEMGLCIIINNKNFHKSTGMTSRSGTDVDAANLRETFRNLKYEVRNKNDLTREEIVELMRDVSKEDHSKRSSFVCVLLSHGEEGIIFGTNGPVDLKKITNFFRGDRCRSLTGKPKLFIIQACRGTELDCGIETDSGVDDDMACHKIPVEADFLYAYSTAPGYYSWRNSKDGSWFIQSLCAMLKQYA
SENP luc ctr: luminescence interference (SENP counter-screen); Pre-incubated SENP8/Z-RLRGG-aminoluciferin, luciferase luminescence interference; inhibition, % at 12.5 µM; shares compounds with SENP7 block; 6,200 compounds, 39% hits;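 active = mean inhibition above about 50% when retested at one dose, limit read from the data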;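 also: plate controls were DMSO wells with completed reaction for no effect and substrate without enzyme for full effect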
* hit, by the source's call; i = inactive; · = no result given. An excerpt weighted towards active compounds, which were near 2.3% of everything screened.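 The calls were made as follows, unless noted: active = mean inhibition above about 50% in the one-dose retest (limit read from the data); inactive = the rest.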

SMILES	SENP6 block	HSP90 refold inh	LGR2 antag	SENP7 block	SENP8 block-1	SENP8 block-2	SENP8 conf	SENP6 conf	SENP7 conf	Casp3 select	SENP luc ctr
COc1cc(/C=C2\C(=O)ON=C2c2ccc(Cl)cc2)ccc1O	-22	·	·	-7	·	-12	·	·	·	·	·
O=C(N[C@H]1CC[C@H](CCNC(=O)c2ccccc2F)O[C@H]1CO)c1cnccn1	·	·	-2	·	·	·	·	·	·	·	·
COc1ccc(/C=C2/SC(=S)N(Cc3ccccc3)C2=O)cc1O	-23	-3	-34	-10	20	-15	·	·	·	·	·
Cc1nc(N)sc1C(=O)N/N=C/c1ccccc1[N+](=O)[O-]	29	-3	-20	38	3	5	·	·	·	·	·
CCc1ccc(S(=O)(=O)Nc2cc(SCC(=O)O)c(O)c3ccccc23)cc1	73*	3	45	30	33	28	15	37	12	0	8
Nc1ccc(-c2nc3ccccc3[nH]2)cc1	70*	3	-32	65*	-414	48	49	47	83*	82*	66*
C[C@H]1CN([C@@H](C)CO)C(=O)Cc2cc(NC(=O)NC3CCCCC3)ccc2O[C@@H]1CN(C)Cc1ccc2c(c1)OCO2	·	·	-3	·	·	·	·	·	·	·	·
O=c1[nH]c(SCc2ccc(Cl)cc2)nc2ccsc12	78*	3	-119	34	·	63*	12	67*	88*	50	7
Cc1nnsc1C(=O)N/N=C/c1ccc(OC(F)(F)F)cc1	-21	1	-2	55*	-9	4	16	17	28	24	11
COc1ccc(-c2csc(Nc3ncccc3C)n2)cc1	100*	0	-46	93*	11	92*	95*	97*	102*	87*	92*
O=C(CCCc1ccccc1)c1ccccc1	80*	13	-48	60*	11	59*	-6	46	86*	40	11
COc1cc(OC)c2c(=O)cc(-c3cccnc3)oc2c1	·	0	-19	·	-309	·	·	·	·	·	·
COc1ccc(NC(=O)c2ccco2)cc1NC(=O)c1ccccc1F	-14	-5	-5	-7	6	-11	·	·	·	·	·
C[C@H](CO)N1C[C@H](C)[C@@H](CN(C)S(=O)(=O)c2cn(C)cn2)Oc2ccc(NS(=O)(=O)c3ccc(Cl)cc3)cc2C1=O	·	·	-25	·	·	·	·	·	·	·	·
CNC[C@@H]1Oc2ncc(C#CC3(O)CCCC3)cc2C(=O)N([C@H](C)CO)C[C@@H]1C	·	·	-3	·	·	·	·	·	·	·	·
C[C@@H]1CCCCO[C@H](CN(C)C(=O)Nc2cccc3ccccc23)[C@H](C)CN([C@@H](C)CO)C(=O)c2cc(NC(=O)Nc3ccc(C(F)(F)F)cc3)ccc2O1	·	·	-1	·	·	·	·	·	·	·	·
O=C(N/N=C/c1c[nH]c2ccccc12)c1cccc([N+](=O)[O-])c1	0	4	-15	1	35	-12	·	·	·	·	·
CCCCOc1ccc(/C=c2\sc3ncnn3c2=O)cc1	-12	4	·	2	4	-9	·	·	·	·	·
O=[N+]([O-])c1ccccc1/C=C/c1ccc2ccccc2n1	88*	-2	-61	82*	11	85*	94*	93*	100*	79*	47
Cc1ccc(-c2csc(NC(=O)c3ccc(Br)cc3)c2C(=O)O)cc1	71*	-4	-25	11	-168	86*	-8	87*	74*	76*	29
O=C(O)c1ccc(N=NN2CCCCC2)cc1	68*	10	-8	45	6	50	54*	47	85*	57*	66*
CC(=O)Nc1ccc(N=Cc2c(O)c(C(=O)Nc3ccccc3)cc3ccccc23)cc1	45	2	6	30	·	72*	21	16	20	14	11
CC(C)c1nnc(NC(=O)CC(=O)Nc2ccccc2C(=O)O)s1	81*	5	·	78*	22	71*	87*	87*	98*	94*	86*
Cc1ccccc1-c1ccc(C2[C@@H]3CN(C(=O)Nc4cccc(F)c4)C[C@H]2N3)cc1 (stereo partly drawn)	·	·	11	·	·	·	·	·	·	·	·
COCC(=O)Nc1ccc2c(c1)[C@@H]1C[C@@H](CC(=O)NCC3CC3)O[C@H](CO)[C@@H]1O2	·	·	14	·	·	·	·	·	·	·	·
SMILES	SENP6 block	HSP90 refold inh	LGR2 antag	SENP7 block	SENP8 block-1	SENP8 block-2	SENP8 conf	SENP6 conf	SENP7 conf	Casp3 select	SENP luc ctr
Oc1ccc(/C=C/c2ccnc3ccccc23)cc1	61*	2	-23	8	-293	40	26	25	74*	28	-3
Cn1c(=NC(=O)c2ccccc2[N+](=O)[O-])sc2cccc(F)c21	47	-1	-79	77*	24	20	24	25	18	35	0
COc1ccc(/C=C/C(=O)NCC(=O)N/N=C/c2cc(Br)ccc2OC)cc1	-6	2	·	84*	4	-3	3	0	-1	-2	-2
O=c1cc(/C=C/c2ccccc2)oc2ccccc12	62*	-3	·	49	-114	55*	-3	78*	93*	64*	73*
C=C1C(=O)[C@@]23[C@H](O)C[C@@H]4C(C)(C)CC[C@H](O)[C@]4(C)[C@@H]2C[C@H](O)[C@@H]1[C@H]3O	-15	-1	35	8	15	-3	·	·	·	·	·
O=C(O)C[C@@H]1CC[C@H]2[C@@H](COC[C@H](O)CN2S(=O)(=O)c2ccc(Oc3ccccc3)cc2)O1	·	·	10	·	·	·	·	·	·	·	·
COc1cc2sc3ccc(-c4ccc(N(C)C)nc4)cc3c(=O)c2cc1OC	79*	·	-48	56*	·	74*	12	14	-4	14	-1
Cc1ccc(/C=C2\OC(=O)c3ccccc32)cc1	68*	-1	·	86*	-190	56*	0	15	25	30	11
CC(C)C(=O)Nc1ccc(-c2nnc(-c3ccccc3)o2)cc1	61*	9	-95	76*	-311	58*	12	13	19	22	7
O=C(CCc1nc2ccccc2s1)NC1CCOC1=O (stereo not drawn)	61*	2	4	1	12	2	9	6	-8	2	0
